Values joined by “and” are separate entries in the source; they are usually repeats but may differ in a detail not shown here. Identical values can stand only once. Counter-ions that a name gives are not always drawn. Out of some 5,800 compounds screened, about 620 (11%) showed activity. For the sample, actives were picked, then their nearest neighbours and some compounds at random. Unmarked numbers belong to inactive results.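 How the source made its calls: active = score above a cut-off or among the top three wells of a plate; in these data no inactive exceeds 0.85.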
System: primary human hepatic stellate cells (donor 1)
Assay: scaled lipid accumulation score (0 = DMSO-like, 1 = nortriptyline-like); higher = stronger HSC inactivation (lipid re-accumulation), active = hit call of the paper
Details: 48 h
[1] = library stock concentration: 1 mM
[2] = library stock concentration: 3.33 mM
[3] = library stock concentration: 10 mM
[4] = library stock concentration: 80 uM
[5] = library stock concentration: 400 uM
[6] = library stock concentration: 2 mM

## COc1ccc2cc(C(C#N)OC(=O)CC3OC3c3ccccc3)ccc2c1 (configuration not stated)
[1]
  scaled lipid accumulation score: 0.017

## C[N+](C)(C)[C@@H](Cc1c[nH]c(=S)[nH]1)C(=O)[O-] [Ergothioneine]
Library stock concentration: 8.7 mM
  scaled lipid accumulation score: ≤ -0.006

## CN(C)CCCCC(=O)Nc1ccc(NC(=S)NC(=O)c2ccc(C(C)(C)C)cc2)cc1 [Tenovin-6] [listing 1 of 2 here]
[2]
  scaled lipid accumulation score: 1.18 (active)

## CN(C)CCCCC(=O)Nc1ccc(NC(=S)NC(=O)c2ccc(C(C)(C)C)cc2)cc1 [Tenovin-6] [listing 2 of 2 here]
[1]
  scaled lipid accumulation score: 0.143
[3]
  scaled lipid accumulation score: 0.405

## CC(=O)Nc1ccc(NC(=S)NC(=O)c2ccc(C(C)(C)C)cc2)cc1 [Tenovin-1]
[1]
  scaled lipid accumulation score: ≤ 0

## O=C(O)C=Cc1cc(Br)c(Br)c(Br)c1Br [Casein Kinase II Inhibitor III, TBCA]
[2]
  scaled lipid accumulation score: ≤ 0

## Cc1cccc(-c2[nH]c(CNc3ccccc3F)nc2-c2ccc3ncnn3c2)n1
[4]
  scaled lipid accumulation score: ≤ -0.001
[5]
  scaled lipid accumulation score: ≤ -0.001
[6]
  scaled lipid accumulation score: ≤ -0.001
[3]
  scaled lipid accumulation score: ≤ -0.001

## CCCCCCCCCCCCCCCCOC[C@@H](O)COP(=O)(O)O [1-Hexadecyl Lysophosphatidic Acid]
[1]
  scaled lipid accumulation score: ≤ 0

## Cc1nc(N=Nc2ccc(C(=O)O)cc2)c(COP(=O)(O)O)c(C=O)c1O
[3]
  scaled lipid accumulation score: 0.139

## CCCCCCCCCCCCCCCCCC(=O)NCCS(=O)(=O)O [N-Stearoyl Taurine]
[1]
  scaled lipid accumulation score: 0.008

## CNC(=O)c1ccc(C)c(-n2c(C)cc(OCc3ccc(F)cc3F)c(Br)c2=O)c1
[4]
  scaled lipid accumulation score: 0.057
[5]
  scaled lipid accumulation score: 0.038
[6]
  scaled lipid accumulation score: 0.056
[2]
  scaled lipid accumulation score: 0.014
[3]
  scaled lipid accumulation score: ≤ 0 and ≤ -0.001

## CCN(CCCOc1ccc2c(Nc3cc(CC(=O)Nc4cccc(F)c4)[nH]n3)ncnc2c1)CCOP(=O)(O)O [Barasertib]
[4]
  scaled lipid accumulation score: 0.022
[5]
  scaled lipid accumulation score: ≤ -0.001
[6]
  scaled lipid accumulation score: 0.115
[3]
  scaled lipid accumulation score: 0.242

## CCC=CCC=CCC=CCCCCCCCCCC(=O)O [11(Z),14(Z),17(Z)-Eicosatrienoic Acid]
[1]
  scaled lipid accumulation score: ≤ 0

## O=S(=O)(c1ccccc1)c1cnc2c(N3CCNCC3)cccc2c1 [listing 1 of 2 here]
[3]
  scaled lipid accumulation score: 0.994 (active)

## Cc1ccc(Sc2ccccc2N2CCNCC2)c(C)c1
[2]
  scaled lipid accumulation score: 0.769
[3]
  scaled lipid accumulation score: 0.102

## O=S(=O)(c1ccccc1)c1cnc2c(N3CCNCC3)cccc2c1 [listing 2 of 2 here]
[2]
  scaled lipid accumulation score: 0.285

## CCCCCCC[C@H](O)/C=C/[C@@H]1[C@@H](C/C=C\CCCC(=O)O)[C@@H](O)C[C@H]1O [20-ethyl Prostaglandin F2.alpha.]
[1]
  scaled lipid accumulation score: ≤ 0

## NC(=O)Nc1cc(-c2cccc(F)c2)sc1C(=O)N[C@H]1CCCNC1 [listing 1 of 2 here]
[2]
  scaled lipid accumulation score: 0.879 (active)

## NC(=O)Nc1cc(-c2ccccc2)sc1C(N)=O [IKK-2 Inhibitor XI]
[2]
  scaled lipid accumulation score: ≤ 0

## NC(=O)Nc1cc(-c2cccc(F)c2)sc1C(=O)N[C@H]1CCCNC1 [listing 2 of 2 here]
[4]
  scaled lipid accumulation score: ≤ 0
[5]
  scaled lipid accumulation score: 0.06 and ≤ -0.005
[6]
  scaled lipid accumulation score: 0.23 and 0.444
[3]
  scaled lipid accumulation score: 0.559 and 0.276

## CNCC(O)c1ccc(O)c(O)c1 (racemic) [(+/-)-Epinephrine hydrochloride]
[3]
  scaled lipid accumulation score: ≤ 0

## CCCCC[C@H](O)CC[C@@H]1[C@@H](C/C=C\CCCC(=O)O)[C@@H](O)C[C@H]1O [13,14-dihydro Prostaglandin F2.alpha.]
[1]
  scaled lipid accumulation score: ≤ 0

## CCCCC[C@H](O)/C=C/[C@@H]1[C@@H](CCCCCCC(=O)O)[C@@H](O)C[C@H]1O [Prostaglandin F1.alpha.]
[1]
  scaled lipid accumulation score: ≤ 0

## O=P(O)(O)OC1[C@@H](O)[C@H](O)C(O)[C@H](O)[C@@H]1O (stereo partly drawn) [D-myo-Inositol-3-phosphate (sodium salt)]
[1]
  scaled lipid accumulation score: 0.009

## Fc1cc(-c2ccnc(Nc3ccc(-n4cnc(N5CCOCC5)n4)cc3)n2)cc(N2CCOCC2)c1
[4]
  scaled lipid accumulation score: 0.394
[5]
  scaled lipid accumulation score: 0.734
[6]
  scaled lipid accumulation score: 0.178
[3]
  scaled lipid accumulation score: 0.442

## Cc1nc(N)sc1-c1ccnc(Nc2ccc(N3CCOCC3)cc2)n1 [listing 1 of 3 here]
[5]
  scaled lipid accumulation score: ≤ -0.005
[6]
  scaled lipid accumulation score: ≤ -0.005
[2]
  scaled lipid accumulation score: ≤ 0

## Cc1ncc(-c2ccnc(Nc3ccc(S(C)(=O)=O)cc3)n2)n1C(C)C
[4]
  scaled lipid accumulation score: 0.708
[5]
  scaled lipid accumulation score: 0.763
[6]
  scaled lipid accumulation score: 0.527
[2]
  scaled lipid accumulation score: 0.078
[3]
  scaled lipid accumulation score: 0.329 and 0.334

## Cc1nc(N)sc1-c1ccnc(Nc2ccc(N3CCOCC3)cc2)n1 [listing 2 of 3 here]
[3]
  scaled lipid accumulation score: 1.07 (active)

## Cc1nc(N)sc1-c1ccnc(Nc2ccc(N3CCOCC3)cc2)n1 [listing 3 of 3 here]
[3]
  scaled lipid accumulation score: 1.02 (active)

## C[C@@H](O)[C@@H]1NC(=O)[C@H](CCCCN)NC(=O)[C@@H](Cc2c[nH]c3ccccc23)NC(=O)[C@H](Cc2ccccc2)NC(=O)[C@@H](NC(=O)[C@H](N)Cc2ccccc2)CSSC[C@@H](C(=O)N[C@H](CO)[C@@H](C)O)NC1=O [Octreotide]
[6]
  scaled lipid accumulation score: 0.006

## CC(=O)O/N=C1/C(c2c(O)[nH]c3cc(Br)ccc23)=Nc2ccccc21 [GSK-3 Inhibitor X]
[2]
  scaled lipid accumulation score: ≤ 0

## O=C1C[C@@H]2[C@@H](CC[C@@H](O)CCc3ccccc3)[C@H](O)C[C@@H]2O1 [Latanoprost Lactone Diol]
[1]
  scaled lipid accumulation score: 0.003

## O=C(CCCCCCCCCCCCC1CCCC1)Nc1ccc(S(=O)(=O)c2ccc(NC(=O)CCCCCCCCCCCCC3CCCC3)cc2)cc1 [Chaulmosulfone]
[3]
  scaled lipid accumulation score: ≤ -0.027

## COc1cc2c(Oc3ccc4[nH]c(C)cc4c3F)ncnc2cc1OCCCN1CCCC1 [Cediranib (AZD2171)] [listing 1 of 2 here]
[2]
  scaled lipid accumulation score: 1.1 (active)

## Cc1cc2c(F)c(Oc3ncnn4cc(OC[C@@H](C)OC(=O)[C@H](C)N)c(C)c34)ccc2[nH]1
[2]
  scaled lipid accumulation score: ≤ 0
[3]
  scaled lipid accumulation score: ≤ 0

## COc1cc2c(Oc3ccc4[nH]c(C)cc4c3F)ncnc2cc1OCCCN1CCCC1 [Cediranib] [listing 1 of 2 here]
[4]
  scaled lipid accumulation score: 0.077
[5]
  scaled lipid accumulation score: 0.464
[3]
  scaled lipid accumulation score: 0.693

## COc1cc2c(Oc3ccc4[nH]c(C)cc4c3F)ncnc2cc1OCCCN1CCCC1 [Cediranib (AZD2171)] [listing 2 of 2 here]
[3]
  scaled lipid accumulation score: 0.678

## Cc1cc2c(F)c(Oc3ncnn4cc(OC[C@@H](C)O)c(C)c34)ccc2[nH]1
[2]
  scaled lipid accumulation score: 0.023
[3]
  scaled lipid accumulation score: ≤ 0

## Cc1cc2c(F)c(Oc3ncnn4cc(OC[C@@H](C)O)c(C)c34)ccc2[nH]1 [Brivanib]
[4]
  scaled lipid accumulation score: ≤ -0.009
[5]
  scaled lipid accumulation score: ≤ -0.009
[6]
  scaled lipid accumulation score: ≤ -0.009
[3]
  scaled lipid accumulation score: ≤ -0.009

## COc1cc2c(Oc3ccc4[nH]c(C)cc4c3F)ncnc2cc1OCCCN1CCCC1 [Cediranib] [listing 2 of 2 here]
[6]
  scaled lipid accumulation score: 1.06 (active)

## CCCCCCCC/C=C\CCCCCC(=O)O [cis-7-Hexadecenoic Acid]
[1]
  scaled lipid accumulation score: ≤ 0

## COC(=O)C(C)(N)Cc1ccc(O)cc1 (racemic) [alpha-Methyl-DL-tyrosine methyl ester hydrochloride]
[3]
  scaled lipid accumulation score: ≤ -0.019

## CN1CCC(CNc2ccc3ncc(-c4cccc(OC(F)(F)F)c4)n3n2)CC1 [listing 1 of 2 here]
[6]
  scaled lipid accumulation score: 1.4 (active)

## CN1CCC(CNc2ccc3ncc(-c4cccc(OC(F)(F)F)c4)n3n2)CC1 [listing 2 of 2 here]
[4]
  scaled lipid accumulation score: 0.117
[5]
  scaled lipid accumulation score: 0.23
[3]
  scaled lipid accumulation score: 0.47

## CN1CCC(CNc2ccc3ncc(-c4cccc(OC(F)(F)F)c4)n3n2)CC1 [SGI-1776 free base]
[2]
  scaled lipid accumulation score: 0.774
[3]
  scaled lipid accumulation score: 0.181

## CCCCC/C=C\C/C=C\C/C=C\C/C=C\CCCC(=O)NC[C@]1(C)CCC[C@]2(C)c3ccc(C(C)C)cc3CC[C@@H]12 [Arachidonic Acid Leelamide]
[1]
  scaled lipid accumulation score: 0.002

## CCCCCCCCCCCCCCCC(=O)NC(CO)CO [Palmitoyl Serinol]
[1]
  scaled lipid accumulation score: 0.026

## O=C(Nc1ccncc1)Nc1c(Cl)cc(Cl)cc1Cl [Rho Kinase Inhibitor II]
[2]
  scaled lipid accumulation score: ≤ 0

## Cc1cc(C)c(Nc2ccnc(Nc3ccc(C#N)cc3)n2)c(C)c1 [Dapivirine (TMC120)] [listing 1 of 2 here]
[3]
  scaled lipid accumulation score: 1.08 (active)

## Cc1cc(/C=C/C#N)cc(C)c1Nc1ccnc(Nc2ccc(C#N)cc2)n1 [Rilpivirine]
[2]
  scaled lipid accumulation score: ≤ -0.009
[3]
  scaled lipid accumulation score: ≤ 0

## Cc1cc(C)c(Nc2ccnc(Nc3ccc(C#N)cc3)n2)c(C)c1 [Dapivirine (TMC120)] [listing 2 of 2 here]
[2]
  scaled lipid accumulation score: 0.243

## Cc1ccccc1-c1cccc(N2CCC(N3CCN(C)C(C)C3)CC2)c1 (configuration not stated)
[3]
  scaled lipid accumulation score: 1.05 (active)

## O=C(O)CCC/C=C\C[C@@H]1[C@@H](/C=C/[C@H](O)CCc2ccccc2)[C@H](O)C[C@@H]1O [15(R)-17-phenyl trinor Prostaglandin F2.alpha.]
[1]
  scaled lipid accumulation score: ≤ 0

## CN(Cc1ccccc1)C(=O)[C@H](Cc1ccc2ccccc2c1)NC(=O)[C@@H]1C[C@@H](O)CN1C(=O)c1cn(C)c2ccccc12
[3]
  scaled lipid accumulation score: 0.019

## CN(Cc1ccccc1)C(=O)[C@H](Cc1ccc2ccccc2c1)NC(=O)[C@@H]1CCCN1C(=O)Nc1ccccc1[N+](=O)[O-]
[3]
  scaled lipid accumulation score: 0.005

## CNC(=O)[C@@H](Cc1ccccc1)N(C)C(=O)[C@@H](Cc1ccc2ccccc2c1)N(C)C(=O)/C=C/CC(C)(C)N.CNC(=O)[C@@H](Cc1ccccc1)N(C)C(=O)[C@@H](Cc1ccc2ccccc2c1)N(C)C(=O)/C=C/CC(C)(C)N.O=C(O)/C=C/C(=O)O [Tabimorelin]
[3]
  scaled lipid accumulation score: 1.3 (active)

## CCCCCCCCCCCCC/C=C/[C@@H](O)[C@H](CO)NC(=O)CCCCCCCCCCCCCCC [C16 Ceramide]
[1]
  scaled lipid accumulation score: ≤ -0.021

Reference: the supplement of paper PMC9135407
